The text below walks through data of PubChem BioAssay (EPA / NIEHS).

Calls of active or inactive are those of the source. Rule for the calls: active = hit-call score of the fitted dose curve at least 0.9, where 1 is the maximum; inactive = score below 0.9.

The experiment is described as follows: ATG_GATA_CIS: Attagene CIS-FACTORIAL HepG2 Assay for human GATA Binding Protein (AID 2282944). The note with it: HepG2 GATA cis-element reporter, Attagene multiplex mRNA; actives raise or lower the signal. Put shortly:
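Cells: HepG2, transiently transfected with cis-regulated reporter transcription units. Exposure: 24 h. Detection: RT-PCR plus capillary electrophoresis of FAM-labeled fragments. Analysis: bidirectional, DMSO as baseline.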
With `CCOS(=O)(=O)OCC`, the compound was classed as inactive.

As for `ClC(Cl)(Cl)c1ccccc1`, the compound was classed as inactive.

Consider `CC(C)(C)N(NC(=O)c1ccc(Cl)cc1)C(=O)c1ccccc1`, for which the call was inactive.

For the compound `CCN(CC)c1ccccc1`, the compound was called inactive.

As to `CCCCN(CCCC)SN(C)C(=O)Oc1cccc2c1OC(C)(C)C2`, the result was inactive.

As for `CCOP(=S)(OCC)SCSCC`, the result was inactive.

As to `CCCCCCCc1ccc(O)cc1`, the outcome was inactive.

Take `O=C(O)C=CC(F)(C(F)(F)F)C(F)(F)F`: the call was inactive.

As for `CC(Cc1ccc(OCC(=O)O)cc1)NCC(O)c1csc(C(F)(F)F)n1` (stereo unspecified), the compound was called inactive.

Consider `CCC(C)(C)c1ccc(O)cc1`, for which the outcome was inactive.

On to `O=S(=O)(F)C(F)(F)C(F)(F)C(F)(F)C(F)(F)C(F)(F)C(F)(F)C(F)(F)C(F)(F)F`, for which the outcome was inactive.

Consider `N#Cc1c(-c2ccc(Cl)cc2)[nH]c(C(F)(F)F)c1Br`, for which the call was inactive.

For the compound `O=P(Oc1ccccc1)(Oc1ccccc1)Oc1ccccc1`, the compound was called inactive.

On to `O=[N+]([O-])c1ccc(Cl)c(Cl)c1`, for which the call was inactive.

For `C/C(=N\NC(=O)Nc1cc(F)cc(F)c1)c1ncccc1C(=O)O`, the call was inactive.

As for `Nc1ccc(Cl)cc1`, the compound was called inactive.

Turning to `CC(O)C#N` (stereo unspecified), the compound was called inactive.

For `C=C(C)C(=O)OCC1CO1` (stereo unspecified), the result was inactive.

For `CCCCN(CC)C(=O)SCCC`, the compound was classed as inactive.

`CCCCN(CCCC)N=O`: the call was inactive.

As for `ClC(Cl)c1ccccc1`, the call was inactive.

Take `c1ccc2c(c1)sc1ccccc12`: the outcome was inactive.

Consider `Cc1ccc([N+](=O)[O-])cc1C`, for which the outcome was inactive.

As to `CCC1(c2ccccc2)C(=O)N=C(O)NC1=O` (stereo unspecified), the compound was classed as inactive.

`OCC(F)(F)OC(F)(F)C(F)(F)OC(F)(F)CO`: the outcome was inactive.

`CCOP(=S)(Oc1ccc([N+](=O)[O-])cc1)c1ccccc1` (stereo unspecified): the result was inactive.
